We go through 28 compounds from PubChem BioAssay AID624329 (National Center for Advancing Translational Sciences (NCATS), 2012).

SMILES strings stand for the structures. Inconclusive results are not listed. Unmarked numbers belong to inactive results. Activity calls are given as the source filed them. Calls follow the shape of the dose curve; as a rule, active = well fitted curve in the direction sought with a large enough effect; inconclusive = small, poorly fitted or top-dose-only effect; inactive = flat fitted curve, though single readings scatter.

A short description of this assay: Quantitative high throughput screen for delayed death inhibitors of the malarial parasite plastid: Hit Validation with 3D7 at 48 hr using Flow Cytometry. The note with it: P. falciparum 3D7 growth, flow cytometry SYBR/MitoTracker; fraction of growth remaining: at 50 µM (top of the series). The source says:
The goal of this screen is to discover new antimalarial compounds that act by inhibiting the development of the apicoplast organelle in the malarial parasite Plasmodium falciparum. Some antibiotics, such as azithromycin and tetracycline, are known to interfere with the apicoplast translational machinery, and have a potent antimalarial effect. […] We developed a cell-based quantitative high throughput screen that leverages this "delayed death" phenotype to enrich for compounds that target the apicoplast. To detect small molecules that cause the delayed death phenotype, erythrocytes infected with firefly luciferase-expressing parasites were incubated with compounds for either one or two generations, corresponding to 48 and 96 hours, respectively. Growth inhibition was detected by a decrease in luciferase activity. Compounds that inhibited parasite growth in the second generation at least five-fold more potently than in the first generation were defined as delayed death inducing. These compounds were selected for confirmatory screening using a flow cytometry based assay. This hit validation assay used the 3D7 cell line and measured at 48 hours. NIH Molecular Libraries Probe Production Network [MLPCN] NIH Chemical Genomics Center [NCGC] MLPCN Grant: R21 NS059500 Assay Provider: David Fidock and Eric Ekland, Columbia University
Test compounds were diluted in 20 microliters of complete media (RPMI 1640 with 0.5% w/v Albumax (GIBCO), 24 mM sodium bicarbonate (Sigma) and 10 ug/mL gentamycin (Gibco)) in clear 384-well plates (Greiner). All liquid handling was conducted using a Bio Tek Precision 2000 pipetting system. Twenty microliters of infected erythrocytes, 0.2% parasitemia (for 48 hour time points) or 0.1% parasitemia (for 96 hour time points) were added to the compound dilutions (1% hematocrit, final concentration; 40 microliters, total culture volume). The assay plates were incubated for 48 hours, or 96 hours, at 37 masculine C in a humidified chamber (Billups- Rothenberg, Del Mar, CA, USA), gassed with 5%CO2/5%O2/ 90%N2. After one generation (48 hours), 5 microliters of culture were harvested and transferred to a second 384 well plate for fluorescent staining. Samples were stained with 30 microliters of 2 x SYBR Green I (Invitrogen) and 150nM MitoTracker Deep Red (Invitrogen) diluted in 0.9% NaCl, 0.2% dextrose (Baxter) supplemented with 2.5% Fetal Calf Serum (Gibco) (saline/FCS). Mature erythrocytes lack nuclei and mitochondria, therefore only parasitized erythrocytes retain the SYBR Green I and MitoTracker Deep Red. After 30 minutes at 37 masculine C, the stained cells were diluted in an additional 60 microliters of saline/FCS. The samples were harvested directly from the 384 well plate using a Hypercyt High Capacity Flow Platform (Intellicyt) paired with a C6 Flow Cytometer (Accuri). The flow cytometry files were analyzed using FlowJo software (FlowJo).
Background: A flow cytometer gives signals particle by particle.
Take `CCCc1cc(=O)oc2cc(OC(C)C(=O)NCc3ccccn3)c(Cl)cc12` (stereo not drawn): the Potency is 16.9 µM (active).
Regarding `CCCCN(CCCNC(=O)c1ccc(CS(=O)(=O)c2ccc(OC)cc2)o1)Cc1ccccc1`, the fraction of growth remaining was 0.163 (active).
As for `Cc1ccc(S(=O)(=O)Nc2ccc(C(=O)Nc3ccncc3)cc2)cc1`, the Potency is 26.3 µM (active).
Same read-out and setting: the same measure for `CCCCN(CCCNC(=O)C1CCN(C(=O)c2cc3sccc3n2C)CC1)Cc1ccccc1`: 9.82 µM (active).
On the same count and under the same terms, the value for `COc1ccc2cc3cc(C(=O)Nc4ccc5c(c4)OCO5)oc3nc2c1` was 48.3 µM (active).
`CCC(=O)OC1C(N(C)C)CC(C)O[C@H]1O[C@H]1[C@H](C)[C@@H](O[C@H]2CC(OC)[C@@H](O)C(C)O2)[C@H](C)C(=O)O[C@@H](CC)[C@](C)(O)[C@@H](O)[C@H](C)C(=O)[C@@H](C)C[C@]1(C)O` (stereo partly drawn): the “fraction of growth remaining” value was 0.768.
In the case of `CCOc1ccc(NC(=O)C[n+]2ccc(N(C)C)cc2)cc1`, the Potency is 25.8 µM (active).
With `Cc1ccc(CN2CCC(n3nccc3NC(=O)c3ccccc3C)CC2)o1`, the fraction of growth remaining was 0.498 (active).
As for `COc1ccc2c(ccc[n+]2CC(=O)c2ccccc2)c1`, the Potency was 9.29 µM (active).
Turning to `COc1cccc(CN2CCN(c3nc4nonc4nc3N3CCCCC3)CC2=O)c1`, the Potency was 5.55 µM (active).
`c1csc(CNc2ncnc3nc[nH]c23)c1`: the “fraction of growth remaining” value is 0.572.
`CCc1nc(SCC(=O)Nc2ccc(N(C)C)cc2)n[nH]1`: the Potency is 0.4 µM (active).
The same measure, in the same setting: the same measure for `CCCCOc1ccc(N2C(N)=NC(N)=NC23CCCCC3)cc1`: 22.2 µM (active).
As to `O=C(CNC(=O)C1CCCCC1)OC(C(=O)c1ccccc1)c1ccccc1` (stereo not drawn), the “fraction of growth remaining” value was 0.652.
`CCOC(=O)c1ccc2c(c1)n(CC)c(/C=C/N(C)c1ccccc1)[n+]2CC`: the Potency is 1.52 µM (active).
Consider `Clc1ccc(-c2c[n+](Cc3ccc(Cl)cc3Cl)c3n2CCCCC3)cc1`, for which the Potency was 5.64 µM (active).
For `N#Cc1cccc(NC(=O)Cn2c3[n+](c4ccc(C(F)(F)F)cc42)CCCCC3)c1`, the Potency was 19.9 µM (active).
On the same count and under the same terms, the value for `O=C(NCc1cccnc1)c1ccc(NS(=O)(=O)c2ccccc2)cc1` was 30.9 µM (active).
Regarding `CC(=O)NC[C@@H]1CN(c2ccc(N3CCOCC3)c(F)c2)C(=O)O1`, the “fraction of growth remaining” value is 0.835.
Take `Cc1ccc(-n2c(-c3ccc(Cl)cc3)c[n+]3c2CCC3)cc1`: the Potency is 4.64 µM (active).
In the case of `CO[C@@H]1[C@@H](OC2OC(C)C(OC3CC(C)(O)C(OC(=O)CC(C)C)C(C)O3)C(N(C)C)C2O)[C@@H](CC=O)C[C@@H](C)C(=O)/C=C\C2O[C@H]2C[C@@H](C)OC(=O)C[C@H]1OC(C)=O` (stereo partly drawn), the Potency is 2.95 µM (active).
Still for that read-out and setting: the value for `O=C(CSc1ccc(-c2cccnc2)nn1)Nc1ccccc1C(F)(F)F` was 12.4 µM (active).
On the same count and under the same terms, the value for `CCCc1c(CC)c(=N)c2ccccc2n1C` was 6.48 µM (active); that for `COc1ccccc1N1CCN(CCC(=O)Nc2ccc(F)cc2)CC1` was 18.3 µM (active); that for `Cc1c(F)c(N2CCNC(C)C2)cc2c1c(=O)c(C(=O)O)cn2C1CC1` (stereo not drawn) was 5.98 µM (active).
Take `CC1=Nc2cc(C(=O)N3CCCC3)ccc2Sc2ccc(C)cc21`: the fraction of growth remaining is 0.151 (active).
In the case of `COc1ccc(NC(=S)N2CCC(Cc3ccccc3)CC2)cc1OC`, the Potency is 46.5 µM (active).
`CCOc1ccc(S(=O)(=O)Nc2cc(S(=O)(=O)N(CC)CC)ccc2N2CCCC2)cc1`: the Potency was 12.5 µM (active).
